A selection follows.
aSyn 5UTR act: Activators via SNCA 5'UTR binding, MLPCN; activity score, % (tested at 7.5 µM), hits read low; alpha-synuclein 5'UTR reporter, activators screen; actives 7.1% (n = 300,000); in the data active = activity score below about -60%
Large screens that a line does not name were inactive.

CC(C)(C)OC(=O)COc1ccc(/C=N/NC(=O)CN2CCCCC2)cc1	aSyn 5UTR act -85.7
Cc1cc(-c2nnc(SCC(=O)Nc3ccccn3)o2)no1	aSyn 5UTR act -71.9
S=c1[nH]nc(C2CCCCC2)n1/N=C/C(Cl)=C\c1ccccc1	aSyn 5UTR act -75
Cc1cc(/C=C2\NC(=S)N(C)C2=O)ccc1N1CCCC1	aSyn 5UTR act -205.7
Cc1cc(C(=O)N/N=C/c2cccc(Cl)c2Cl)no1	aSyn 5UTR act -108
Cc1cc(C)c(O)c(-c2cc(C(=O)Nc3cccnc3)[nH]n2)c1	aSyn 5UTR act -108
O=C(COc1ccccc1)NC1CCCCCCC1	aSyn 5UTR act -67
O=C(CN1C(=O)c2ccccc2S1(=O)=O)c1ccccc1F	none
Cc1cc(N2CCOCC2)nc2ccc(NC(=O)CCC(=O)N3CCN(c4ccccc4F)CC3)cc12	aSyn 5UTR act -127
Cc1cc(C(=O)CSc2ncccn2)c(C)n1Cc1ccco1	aSyn 5UTR act -69
Cn1c(SCc2ccccc2)nnc1-c1ccc(O)cc1	aSyn 5UTR act -76
Cc1ccc(C(C)(C)NC(=O)C2CCC(=O)N(C3CCCCCC3)C2)cc1 (stereo not given)	aSyn 5UTR act -147
COc1ccc(OC)c2nc(-c3ccc4c(c3)OCO4)ccc12	aSyn 5UTR act -90
O=c1[nH]c2ccccc2c2nc3ccccn3c12	aSyn 5UTR act -113.3
COc1ccccc1C(=O)Nc1nnc(SCC(=O)NCc2ccco2)s1	aSyn 5UTR act -67
NC(=O)c1ccccc1NC(=O)/C=C/c1c(Cl)cccc1Cl	aSyn 5UTR act -189
Cc1cccc(/C=C2/Sc3ccc(C(=O)NCCCN4CCOCC4)cc3NC2=O)c1	aSyn 5UTR act -69
Cn1c(=O)c2c(nc(NCc3ccco3)n2C/C=C/c2ccccc2)n(C)c1=O	none
COc1ccc(-c2cc(C(=O)Nc3cc(Cl)ccc3O)no2)cc1	aSyn 5UTR act -156
S=c1nc(-c2ccc(Br)cc2)oc2c1CCCC2	aSyn 5UTR act -184
CCn1c(C)c(/C=N/Nc2nc3ccccc3s2)c2ccccc21	aSyn 5UTR act -170
N/C(=N\OC(=O)c1cccs1)c1ccccc1	aSyn 5UTR act -250
O=c1c(Cl)c(NCCCO)cnn1-c1nc2ccccc2[nH]1	aSyn 5UTR act -232
CCSc1nnc(NC(=O)Nc2cccc(C)c2)s1	aSyn 5UTR act -143
Cc1ccc(-n2c(C)nc3oc4ccccc4c(=O)c3c2=O)cc1	aSyn 5UTR act -240.7
Fc1cccc(Nc2ncnc3c2cnn3-c2ccccc2)c1	aSyn 5UTR act -172.8
O=C(NC(=S)Nc1ccccc1Br)c1ccc2c(c1)OCO2	aSyn 5UTR act -137
COc1cc(/C=C/c2noc(-c3ccccc3O)n2)cc(OC)c1OC	aSyn 5UTR act -146
CCC(C)NC(=O)Cn1c(COc2ccc(Cl)cc2Cl)nc2ccccc21 (stereo not given)	aSyn 5UTR act -122.2
Clc1ccccc1-c1nc(-c2cccnc2)no1	aSyn 5UTR act -103.9
Cc1cc2nc(C3CCN(Cc4nnnn4Cc4cccs4)CC3)[nH]c2cc1C	none
O=C(NC(=S)Nc1ccc(N2CCOCC2)cc1)c1ccccc1	aSyn 5UTR act -148
COc1ccc(C2=Nn3c(nnc3-c3ccc(OC)cc3)SC2)cc1	none
COC(=O)c1ccc(NC(=O)c2cccc(Cl)c2)o1	aSyn 5UTR act -86
O=C(Nc1nnc(C2CC2)s1)C1Cc2ccccc2CN1S(=O)(=O)c1ccccc1F (stereo not given)	aSyn 5UTR act -177.8
Cc1noc(C(=O)Nc2cccc(Cl)c2)c1Cl	aSyn 5UTR act -78.6
Cc1ccccc1OCC(=O)Nc1nc2ccccc2[nH]1	aSyn 5UTR act -111
N/C(=N\OC(=O)CCC1CCCC1)c1ccccn1	aSyn 5UTR act -133
COc1ccc(C2=NN(S(C)(=O)=O)C(c3ccc4nccnc4c3)C2)cc1 (stereo not given)	aSyn 5UTR act -150
Cc1cc(C)c(-c2nc3ccccc3s2)[nH]1	aSyn 5UTR act -190.2
O=C(COc1cc(Cl)c(Cl)cc1Cl)Nc1cccc(O)c1	aSyn 5UTR act -90
Fc1ccc(/C=C/c2nnc(-c3cccs3)o2)cc1	aSyn 5UTR act -129
Oc1ccc(C2=NNC(=NCc3ccc4c(c3)OCO4)SC2)c(O)c1	aSyn 5UTR act -87.3
N=C1/C(=C/c2ccc(OCc3ccccc3)cc2)C(=O)N=C2SC(CC(=O)N3CCOCC3)=NN12	aSyn 5UTR act -95
Cc1cc(C(=O)CSc2nnnn2C)c(C)n1-c1cccc(F)c1	aSyn 5UTR act -131.5
CC(=O)Oc1ccc(Cl)cc1/C=C/c1cc(OC(C)=O)c2ccccc2n1	aSyn 5UTR act -137.7
O=C(CN1C(=O)c2ccccc2S1(=O)=O)c1ccc(OC(F)F)cc1	none
N#C/C(=C\c1cccs1)C(=O)Nc1ccccn1	aSyn 5UTR act -74.7
Cc1cc(Cl)n2c(nc3ccccc32)c1C#N	none
COc1cc(O)c(C(=O)/C=C/c2ccccc2)c(OC)c1	aSyn 5UTR act -162.7
COC(=O)/C=C1\C(=O)N(c2nc3ccc(OC)cc3s2)C(=S)N1c1ccc(F)cc1	aSyn 5UTR act -69
N/C(=N\OC(=O)C1CCCCC1)c1ccc(Cl)cc1	aSyn 5UTR act -138.3
CC(=Nc1ccccc1)C1=C(O)CSC1=O	aSyn 5UTR act -94.6
O=[N+]([O-])c1cc(Cl)cc(/C=N\Nc2ccccn2)c1O	none
O=C(CNC(=S)NC(=O)c1ccccc1)c1ccccc1	aSyn 5UTR act -82.7
O=C(N/N=C/C(Cl)=C/c1ccccc1)c1ccccc1F	aSyn 5UTR act -192

Compound activity from PubChem BioAssay.
